# HTR5A inv ctr = counter-screen for OPRM1-OPRD1 inverse agonists: human HTR5A inverse agonism | HTR5A cell line, luminescence | P47898 | inhibition, % at 9.3 µM | 340,000 tested, 0.083% active | AID 504634; in the data active = inhibition mostly above about 23%, no sharp cut-off; inactive = mostly below about 18%;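 also: 0% = cells with DMSO and 100% = no-cell wells with DMSO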
# Target sequence (P47898 whole entry, looked up): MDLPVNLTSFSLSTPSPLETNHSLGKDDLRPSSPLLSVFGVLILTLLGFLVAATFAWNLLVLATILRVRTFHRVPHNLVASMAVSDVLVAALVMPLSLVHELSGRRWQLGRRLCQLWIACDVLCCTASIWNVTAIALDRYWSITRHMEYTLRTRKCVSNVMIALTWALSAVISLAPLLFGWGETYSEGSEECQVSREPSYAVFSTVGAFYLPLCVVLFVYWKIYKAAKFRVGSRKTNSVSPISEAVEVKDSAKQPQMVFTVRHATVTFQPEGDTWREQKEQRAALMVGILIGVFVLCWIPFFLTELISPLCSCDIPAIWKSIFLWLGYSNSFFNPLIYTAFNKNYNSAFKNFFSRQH
# MOR-DOR inv ag = inverse agonist of human OPRM1-OPRD1 heterodimerization | cell-based MOR-DOR heterodimer luminescence, inverse agonism | inhibition, % at 9.3 µM | 340,000 tested, 0.21% active | AID 504357; in the data active = inhibition above about 22%, passing the limit was not always enough;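 also: 0% = cells with DMSO and 100% = wells without cells with DMSO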
# HTR5A ag = counter-screen for OPRM1-OPRD1 agonists: human HTR5A agonism. HTR5A agonist assay, luminescence, cell-based. activation, % at 9.3 µM. 340,000 tested, 0.61% active. AID 504692; in the data active = activation mostly above about 9.5%, no sharp cut-off; inactive = mostly below about 7.6%;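 also: 0% = cells with vehicle only and 100% = reference agonist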
# OPRM1-OPRD1 ag = OPRM1-OPRD1 heterodimerization agonism | P35372+P41143 | cells, luminescence | activation, % at 9.3 µM | 340,000 tested, 0.3% active;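 also: 0% = vehicle-treated cells and 100% = reference agonist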
# OPRM1-D1 ag cf = OPRM1-OPRD1 heterodimer agonism, confirmation. shares compounds with OPRM1-OPRD1 ag. cells, MOR-DOR heterodimerization, luminescence complementation. activation, % at 9.3 µM. 830 tested, 45% active. AID 504904;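 also: 0% = vehicle-treated cells and 100% = reference agonist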
# HTR5A ag ctr2 = activates human HTR5A in OPRM1-OPRD1 agonist counter-screen; shares compounds with OPRM1-OPRD1 ag; HTR5A agonist counterscreen, cell luminescence; activation, % at 9.3 µM; 830 tested, 8% active; AID 504905; in the data active = activation above about 17%;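 also: 0% = vehicle-treated cells and 100% = reference agonist response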
# Active calls of the source: *; i = inactive; x = no result given; ! = a repeat was not active. The list is not random: actives were taken first. Their share in the collection is about 1.1%. Rule as the data show it, unless noted: active = activation above about 18%; inactive = the rest.
SMILES,HTR5A inv ctr,MOR-DOR inv ag,HTR5A ag,OPRM1-OPRD1 ag,OPRM1-D1 ag cf,HTR5A ag ctr2
O=C(Nc1ccnn1C1CCN(C(=O)c2cccc(Cl)c2)CC1)C1CCOC1 (stereo not drawn),18,21,2,-4,x,x
CCOC(=O)C1(Cc2ccccc2)CCN(Cc2cccn2-c2cccnc2)CC1,0,-218,0,41*,55*,-2
CCc1ccccc1-n1nnnc1SCC(=O)Nc1cc(C)on1,-9,5,3,-1,x,x
S=c1nc(NCCc2ccccc2Cl)c2ccccc2[nH]1,-20,-108,5,23*,12,8
COc1ccc2c(CC(=O)Nc3ccc(OC)c(NS(=O)(=O)c4ccc(F)cc4)c3)coc2c1,-9,-118,3,19*,6,1
Cn1c(CN2CCCCC2)nc2cc(NC(=O)c3ccccc3Cl)ccc21,6,6,-1,-1,x,x
COC(=O)CC1(C(=O)OC)Oc2ccc(Br)cc2C(=O)N1c1ccc(Br)cc1Cl (stereo not drawn),0,-244,-3,46*,2,8
Cc1ccc(NC(=O)c2ncn(CCCN[C@H](C)c3cccc4ccccc34)n2)cc1C,-22,-393,6,85*,56*,-1
NC1=C(Br)C(=O)c2ncccc2C1=O,-11,-101,3,20*,0,-19
N=c1n(Cc2ccc(Cl)cc2)c2ccccc2n1CC(O)COc1ccccc1 (stereo not drawn),-41,i,14*,94*,-2,0
CN1CCN(c2ccccc2NC(=O)c2ccc(-c3ccc(Cl)c(Cl)c3)o2)CC1,-2,-68,0,12,x,x
COc1ccc(-c2cc(C(=O)OCC(=O)c3ccc(C)c([N+](=O)[O-])c3)c3ccccc3n2)cc1,-26,12,-1,-2,x,x
COc1ccc2[nH]c3c(=O)n(/N=C/[C@H]4C(C)C=C(C)CC4C)c(=O)[nH]c3c2c1 (stereo partly drawn),-4,-274,1,54*,39*,16
CC(C)N(Cc1ccccc1)C(=O)CN1c2cccc3cccc(c23)S1(=O)=O,-6,-94,2,19*,1,2
COC(=O)NCC(c1ccc2c(c1)OCO2)N1CCN(c2ccc(OC)cc2)CC1 (stereo not drawn),-3,-422,4,79*,0,-4
O=C1c2ccccc2C(=O)N1CCCCN(C(=O)c1cc2ccccc2oc1=O)c1ccc(F)cc1F,1,1,0,0,x,x
Nc1nonc1C(=O)NCCNCc1c(OCc2ccccc2F)ccc2ccccc12,-6,-118,2,22*,121*,6
COc1ccc2[nH]cc(CCNC(C)=O)c2c1,-10,6,3,-1,x,x
CCOC(=O)C1(CC2CC2)CCN(Cc2cnc(-c3ccccc3C)nc2)CC1,24,-396,-4,79*,72*,3
CCOC(=O)C1(Cc2ccccc2)CCN(Cc2cn[nH]c2-c2ccccc2)CC1,-3,-260,5,36*,1,23*
CCc1nnc(NC(=O)COc2ccc3ccccc3c2)s1,-7,-16,5,2,x,x
CN(C)C(CNC(=O)c1cccc(C(F)(F)F)c1)c1ccco1 (stereo not drawn),18,-117,-1,18*,45*,0
COc1cc(/C=N/NC(=O)c2cc(-c3cccc(Br)c3)nc3ccccc23)cc(OC)c1O,8,1,-2,0,x,x
CCCCC12CN3CCN(CC(C3)/C1=N\NC(=O)c1ccccc1N)C2,12,20,3,-4,x,x
COc1ccc(-c2nc3ccccc3c(=O)n2CCOc2ccc(C)cc2C)cc1,-9,-7,2,1,x,x
CC(=O)NC(Cc1ccc(F)cc1)C(=O)NC1CCN(S(=O)(=O)c2ccccc2)CC1 (stereo not drawn),-20,8,4,-1,x,x
O=S(=O)(NC1CC1)c1ccc(S(=O)(=O)N2CCCC3(CCCCC3)C2)cc1,-22,-227,6,40*,32*,2
NC(=S)N/N=C/c1ccc(Br)o1,22,11,-2,-2,x,x
CCCC(=O)NC(c1cccs1)c1cc([N+](=O)[O-])c2cccnc2c1O (stereo not drawn),-3,14,1,-3,x,x

# Screening results deposited in PubChem BioAssay by The Scripps Research Institute Molecular Screening Center.
